{"source": "PubChem BioAssay AID1259310", "about": "(The Scripps Research Institute Molecular Screening Center, 2017)", "note": "Screen size: about 650,000 compounds; about 850 (0.13%) were called active. The sample holds actives, similar compounds and a random draw of the others, so the mix is not that of the screen. Cut-off read from the data, not from the text of the source: active = normalized activity above about 1.9%; inactive = the rest.", "data": [{"target": "F-box/WD repeat-containing protein 7 (Homo sapiens) (UniProt Q969H0)", "sequence (Q969H0 whole entry, looked up)": "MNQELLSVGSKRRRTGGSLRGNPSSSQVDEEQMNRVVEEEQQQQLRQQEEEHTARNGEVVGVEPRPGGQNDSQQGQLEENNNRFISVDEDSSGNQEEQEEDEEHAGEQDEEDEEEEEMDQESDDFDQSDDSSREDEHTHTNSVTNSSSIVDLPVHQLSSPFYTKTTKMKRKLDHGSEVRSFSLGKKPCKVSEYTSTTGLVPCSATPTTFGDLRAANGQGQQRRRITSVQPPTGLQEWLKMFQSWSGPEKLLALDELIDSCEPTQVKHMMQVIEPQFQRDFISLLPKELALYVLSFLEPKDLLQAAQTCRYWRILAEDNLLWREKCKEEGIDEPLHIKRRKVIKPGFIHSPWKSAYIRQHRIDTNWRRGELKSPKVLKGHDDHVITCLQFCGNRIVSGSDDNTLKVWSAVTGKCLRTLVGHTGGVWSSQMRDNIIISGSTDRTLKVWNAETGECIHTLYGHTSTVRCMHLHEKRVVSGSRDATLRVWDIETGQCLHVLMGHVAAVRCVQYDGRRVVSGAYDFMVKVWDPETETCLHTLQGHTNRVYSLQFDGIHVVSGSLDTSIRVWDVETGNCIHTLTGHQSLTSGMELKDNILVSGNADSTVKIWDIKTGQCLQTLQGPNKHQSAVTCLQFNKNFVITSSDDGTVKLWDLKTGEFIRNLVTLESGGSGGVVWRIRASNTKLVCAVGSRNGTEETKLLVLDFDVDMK", "test": "FBW7 E3 ligase activators, primary screen, biochemical, AlphaScreen, human (AID 1259310);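 note: purified mutant Fbw7 with reduced substrate affinity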", "conditions": "AlphaScreen FBW7–phospho-cyclin E peptide binding, activator screen; at 26.1 µM; stronger effect = higher value", "values": [{"smiles": "Cc1ccc(C(=O)NC(C)C(c2cccs2)N2CCN(C)CC2)cc1", "note": "(configuration not stated)", "normalized activity (activation)": "-0.03% (inactive)"}, {"smiles": "CSCCNC(=O)CCc1nnc(C2(c3ccc(Cl)cc3)CCC2)o1", "normalized activity (activation)": "0.03% (inactive)"}, {"smiles": "Cc1cc(NCCN2CCCCCC2)n2c(nc3ccccc32)c1C#N", "normalized activity (activation)": "2.12% (active)"}, {"smiles": "O=S(=O)(NC1CCCCC1Sc1ncn[nH]1)c1ccc(Cl)cc1", "note": "(configuration not stated)", "normalized activity (activation)": "0% (inactive)"}, {"smiles": "O=c1c(NCCN2CCCCCC2)c(-c2ccc(Cl)cc2)c1=O", "normalized activity (activation)": "0% (inactive)"}, {"smiles": "Cc1c(Cc2ccccc2)c(N2CCCCC2)n2c(nc3ccccc32)c1C#N", "normalized activity (activation)": "0.12% (inactive)"}, {"smiles": "Cc1ncn(-c2ccc(Nc3cc(-c4cnn(C(C)C)c4-c4ccc(F)cc4)ccn3)cc2)n1", "normalized activity (activation)": "0.79% (inactive)"}, {"smiles": "CCCCSc1ncnc2c1c(-c1ccccc1)cn2-c1ccc(OC)cc1", "normalized activity (activation)": "-0.03% (inactive)"}, {"smiles": "CC(=O)Nc1ccc(Nc2nc(Nc3cnccn3)nc3c2ncn3-c2ccccc2)cc1", "normalized activity (activation)": "2.09% (active)"}, {"smiles": "COc1ccc(Cl)cc1C(=O)Nc1cccc(-c2nc3cc(Cl)ccc3o2)c1C", "normalized activity (activation)": "0.2% (inactive)"}, {"smiles": "CC(=O)Nc1ccc(Nc2nc(Nc3ccncn3)nc3c2ncn3-c2ccsc2)cc1", "normalized activity (activation)": "0.77% (inactive)"}, {"smiles": "CCn1c(=N)n(CC(=O)c2cccc(OC)c2)c2ccccc21", "normalized activity (activation)": "2.64% (active)"}, {"smiles": "O=C1NC(=O)N(c2ccc(Br)cc2)C(=O)/C1=C\\C=C\\c1ccco1", "normalized activity (activation)": "-0.18% (inactive)"}, {"smiles": "CCc1c(C)c(C#N)c2nc3ccccc3n2c1-n1ccnc1", "normalized activity (activation)": "2.07% (active)"}, {"smiles": "COc1ccc(Br)cc1CN(C)Cn1cnc2ccccc21", "normalized activity (activation)": "-0.03% (inactive)"}, {"smiles": "COc1ccc(N=C2CCC(O)=C2C(C)=O)cc1", "normalized activity (activation)": "0.05% (inactive)"}, {"smiles": "CN(C)c1ccccc1C(=O)c1ccccc1", "normalized activity (activation)": "2.06% (active)"}, {"smiles": "C[N+](C)(C)CCNC(=O)c1c(O)c2c([nH]c1=O)CCCC2", "normalized activity (activation)": "0.2% (inactive)"}, {"smiles": "Cc1ccc(Oc2ccc(N(C)C(=O)Nc3ccc(Cl)cc3)cc2)nn1", "normalized activity (activation)": "0.86% (inactive)"}, {"smiles": "CCOc1cc(OCC)cc(C(=O)Nc2cc3nn(-c4ccc(OC)cc4)nc3cc2C)c1", "normalized activity (activation)": "-0.15% (inactive)"}, {"smiles": "COc1cc(C2CC(=O)NC3=C2C(=O)CC(C)(C)C3)cc([N+](=O)[O-])c1O", "note": "(configuration not stated)", "normalized activity (activation)": "-0.34% (inactive)"}, {"smiles": "CCC(C)(C(=O)Nc1ccc2c(c1)OCCO2)N(Cc1ccco1)C(=O)c1ccccc1O", "note": "(configuration not stated)", "normalized activity (activation)": "-0.01% (inactive)"}, {"smiles": "COc1ccc(C2=NN(c3ccccc3)C(c3ccc(F)cc3)C2)cc1", "note": "(configuration not stated)", "normalized activity (activation)": "0.58% (inactive)"}, {"smiles": "CCOC(=O)c1cnc2cc(C(F)(F)F)ccc2c1Nc1ccccc1F", "normalized activity (activation)": "-0.08% (inactive)"}, {"smiles": "CCOc1ccc2nc(NC(=O)c3cccc(C(=O)OC)n3)sc2c1", "normalized activity (activation)": "-0.02% (inactive)"}, {"smiles": "COCc1cc(C)nc(OCC(=O)c2ccccc2)c1C#N", "normalized activity (activation)": "0.04% (inactive)"}, {"smiles": "CC(=O)N(C)c1nc(-c2cccc(N(C)C)c2)ccc1C(=O)NC1CCCCC1", "normalized activity (activation)": "1.86% (active)"}, {"smiles": "c1cncc(-c2ncc(-c3ccncn3)c(-c3cccnc3)n2)c1", "normalized activity (activation)": "0.02% (inactive)"}, {"smiles": "COc1cc(Nc2nc(-c3c(C)noc3C)nc3c2ncn3-c2ccccc2)cc(OC)c1OC", "normalized activity (activation)": "14.2% (active)"}, {"smiles": "O=c1[nH]c(N2CCOCC2)nc2c1CN(Cc1ccccc1Cl)CC2", "normalized activity (activation)": "-0.04% (inactive)"}, {"smiles": "O=C(COC(=O)c1ccccc1F)NCc1ccco1", "normalized activity (activation)": "-0.11% (inactive)"}, {"smiles": "COc1ccccc1C1N(Cc2ccccc2)CCN1Cc1ccccc1", "normalized activity (activation)": "0.1% (inactive)"}, {"smiles": "Cc1cc(Nc2ccc(Cl)cc2)n2c(nc3ccccc32)c1C#N", "normalized activity (activation)": "-0.02% (inactive)"}, {"smiles": "CC1CCCN(S(=O)(=O)c2ccc3c(c2)OCC(=O)N3)C1", "note": "(configuration not stated)", "normalized activity (activation)": "0.17% (inactive)"}, {"smiles": "Cc1ccc(N=c2scc(C)n2CCCO)cc1", "normalized activity (activation)": "-0.38% (inactive)"}, {"smiles": "O=C(COc1cccc([N+](=O)[O-])c1)N/N=C/c1ccc(O)c([N+](=O)[O-])c1", "normalized activity (activation)": "-0.11% (inactive)"}, {"smiles": "O=C(O)COc1ccc(C2Nc3ccccc3S(=O)(=O)N2Cc2ccccc2)cc1", "note": "(configuration not stated)", "normalized activity (activation)": "-0.1% (inactive)"}, {"smiles": "Cc1cc(C(=O)C(=O)c2nccn2C)c(C)n1C", "normalized activity (activation)": "0.04% (inactive)"}, {"smiles": "COc1ccc2c(c1)c(=O)c1ccccc1n2CC(=O)Nc1ccc(F)cc1", "normalized activity (activation)": "0% (inactive)"}, {"smiles": "CC[N+](C)(CC)CCNC(=O)c1c(O)c2c([nH]c1=O)CCCC2", "normalized activity (activation)": "2.05% (active)"}, {"smiles": "CCSCCOC(=O)C1=C(C)NC2=C(C(=O)CC(c3ccccc3)C2)C1c1ccccc1", "note": "(configuration not stated)", "normalized activity (activation)": "0.61% (inactive)"}, {"smiles": "COc1ccc(OC)c(C2Nc3cccc4cccc(c34)N2)c1", "normalized activity (activation)": "0.03% (inactive)"}, {"smiles": "CCN(CC)c1ccc2nnc(CCC(=O)Nc3ccc(C(=O)OC)cc3)n2n1", "normalized activity (activation)": "0.06% (inactive)"}, {"smiles": "CCOC(=O)N1CCC(NC(=O)CC2C(=O)NCCN2Cc2ccoc2)CC1", "note": "(configuration not stated)", "normalized activity (activation)": "0.27% (inactive)"}, {"smiles": "O=C1C2C3c4ccccc4C(c4ccccc43)C2C(=O)N1CCCCO", "note": "(configuration not stated)", "normalized activity (activation)": "0.04% (inactive)"}, {"smiles": "COc1ccc(C(c2nnnn2C(C)(C)C)N2CCN(c3ccccc3)CC2)cc1", "note": "(configuration not stated)", "normalized activity (activation)": "0.3% (inactive)"}, {"smiles": "CC(=O)Nc1ccc(Nc2nc(Nc3ccc(-n4ccnc4)cc3)nc3c2ncn3-c2ccsc2)cc1", "normalized activity (activation)": "-0.15% (inactive)"}, {"smiles": "O=C(CCCOc1ccc(Cl)cc1Cl)N1CCCC1", "normalized activity (activation)": "0.05% (inactive)"}, {"smiles": "CC(C)OCCCNC(=O)Nc1cccc(Cl)c1", "normalized activity (activation)": "0.02% (inactive)"}, {"smiles": "COc1c(Cl)cc(Cl)cc1C(=O)Nc1ccccc1[N+](=O)[O-]", "normalized activity (activation)": "-0.17% (inactive)"}, {"smiles": "Cc1ccc(CN2CCN(CC(=O)NCc3ccccn3)C2=O)cc1", "normalized activity (activation)": "-0.27% (inactive)"}, {"smiles": "C[C@@H](c1ccccc1)n1c(=O)[nH]c2ncc(-c3ccc(C(=O)N4CCN(C)CC4)cc3)nc21", "normalized activity (activation)": "-0.33% (inactive)"}]}]}
